Measurements as given in the supplement of paper PMC11732987, “Enantioselective OTUD7B fragment discovery through chemoproteomics screening and high-throughput optimisation” (Communications Chemistry, 2025).

How the values were obtained:
Test in all cases: log2 ratio of Biotin-Ahx-Ub-VS probe labelling (fragment/DMSO); higher = less target engagement (more negative = stronger competition), active = hit call of the paper (q ≤ 0.05, log2 ratio ≤ -1)
Details in all cases: compound concentration: 200 uM; treatment time: 3 h
USP34 = USP34 (UniProt Q70CQ2)
Method in brief: (§1)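 HEK293T lysate in Tris/CHAPS/IGEPAL buffer with protease inhibitors (495 µg per sample) was given fragment at 200 µM or vehicle for 3 h, in triplicate. It then received Biotin-Ahx-Ub-VS at 0.5 µM final for 1 h. Labelled DUBs were NeutrAvidin-enriched, digested with LysC and trypsin, and run by diaPASEF LC-MS/MS. Values are average log2 fragment/vehicle ratios by unpaired t-test on global-median-normalised Spectronaut quantities of proteins with ≥2 unique peptides.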

USP36 = molecular target: T1, USP36 (UniProt Q9P275)
T1 sequence (whole entry): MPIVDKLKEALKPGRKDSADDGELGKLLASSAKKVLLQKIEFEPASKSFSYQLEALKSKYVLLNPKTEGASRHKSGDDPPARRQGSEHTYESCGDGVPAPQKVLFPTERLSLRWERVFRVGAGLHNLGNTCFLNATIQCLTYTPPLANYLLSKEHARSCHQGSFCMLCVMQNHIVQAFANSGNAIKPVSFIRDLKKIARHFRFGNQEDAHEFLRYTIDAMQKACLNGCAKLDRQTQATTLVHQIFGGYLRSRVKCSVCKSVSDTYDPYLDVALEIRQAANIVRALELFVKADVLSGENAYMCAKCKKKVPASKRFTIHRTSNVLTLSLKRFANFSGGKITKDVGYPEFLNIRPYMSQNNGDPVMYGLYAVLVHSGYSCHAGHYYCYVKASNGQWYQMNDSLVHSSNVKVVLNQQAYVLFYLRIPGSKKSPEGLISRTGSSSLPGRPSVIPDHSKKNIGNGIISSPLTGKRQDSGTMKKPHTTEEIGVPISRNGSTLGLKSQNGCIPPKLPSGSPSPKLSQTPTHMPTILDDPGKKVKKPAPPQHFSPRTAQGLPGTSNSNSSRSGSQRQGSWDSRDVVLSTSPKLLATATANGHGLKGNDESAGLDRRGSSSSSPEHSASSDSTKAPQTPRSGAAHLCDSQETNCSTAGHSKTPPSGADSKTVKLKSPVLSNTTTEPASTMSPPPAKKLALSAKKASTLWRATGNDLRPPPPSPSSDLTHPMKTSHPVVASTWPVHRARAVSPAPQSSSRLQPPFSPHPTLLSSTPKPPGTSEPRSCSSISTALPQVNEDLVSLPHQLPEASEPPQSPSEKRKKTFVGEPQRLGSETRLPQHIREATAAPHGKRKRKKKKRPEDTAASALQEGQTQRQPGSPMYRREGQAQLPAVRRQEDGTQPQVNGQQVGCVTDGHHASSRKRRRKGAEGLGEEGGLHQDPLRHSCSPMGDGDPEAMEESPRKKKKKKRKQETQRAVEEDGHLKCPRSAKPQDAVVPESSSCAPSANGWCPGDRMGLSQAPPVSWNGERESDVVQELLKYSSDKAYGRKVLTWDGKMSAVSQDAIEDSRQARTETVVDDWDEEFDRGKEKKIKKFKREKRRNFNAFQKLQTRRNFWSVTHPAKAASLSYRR
Method in brief: as §1

USP38 = molecular target: T2, USP38 (UniProt Q8NB14)
T2 sequence (whole entry): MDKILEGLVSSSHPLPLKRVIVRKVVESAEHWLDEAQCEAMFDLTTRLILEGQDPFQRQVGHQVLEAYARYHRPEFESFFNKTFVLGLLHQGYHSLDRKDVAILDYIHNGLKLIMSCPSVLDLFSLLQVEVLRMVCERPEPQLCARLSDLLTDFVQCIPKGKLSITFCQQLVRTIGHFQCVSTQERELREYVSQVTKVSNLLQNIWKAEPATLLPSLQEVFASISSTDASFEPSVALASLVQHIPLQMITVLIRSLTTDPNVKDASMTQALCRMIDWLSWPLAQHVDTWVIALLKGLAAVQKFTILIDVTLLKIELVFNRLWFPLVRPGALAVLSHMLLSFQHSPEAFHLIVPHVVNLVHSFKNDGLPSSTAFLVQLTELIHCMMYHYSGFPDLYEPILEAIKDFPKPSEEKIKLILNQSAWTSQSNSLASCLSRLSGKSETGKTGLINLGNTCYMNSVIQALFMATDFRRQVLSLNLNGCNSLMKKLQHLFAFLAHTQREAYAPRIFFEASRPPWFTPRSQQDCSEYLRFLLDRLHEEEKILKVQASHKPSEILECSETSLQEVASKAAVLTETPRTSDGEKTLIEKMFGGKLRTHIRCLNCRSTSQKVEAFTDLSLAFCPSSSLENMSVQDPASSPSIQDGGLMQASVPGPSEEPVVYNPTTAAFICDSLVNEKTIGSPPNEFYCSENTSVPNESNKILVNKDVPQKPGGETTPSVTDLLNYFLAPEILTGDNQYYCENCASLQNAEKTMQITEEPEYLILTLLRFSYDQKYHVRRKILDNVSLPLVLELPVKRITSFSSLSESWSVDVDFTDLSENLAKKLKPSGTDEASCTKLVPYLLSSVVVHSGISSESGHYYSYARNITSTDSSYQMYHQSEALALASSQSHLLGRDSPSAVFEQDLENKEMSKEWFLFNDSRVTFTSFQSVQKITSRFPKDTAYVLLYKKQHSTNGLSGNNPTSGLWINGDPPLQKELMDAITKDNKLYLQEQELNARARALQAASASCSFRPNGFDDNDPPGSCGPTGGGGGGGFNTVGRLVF
Method in brief: as §1

USP39 = molecular target: T3, USP39 (UniProt Q53GS9)
T3 sequence (whole entry): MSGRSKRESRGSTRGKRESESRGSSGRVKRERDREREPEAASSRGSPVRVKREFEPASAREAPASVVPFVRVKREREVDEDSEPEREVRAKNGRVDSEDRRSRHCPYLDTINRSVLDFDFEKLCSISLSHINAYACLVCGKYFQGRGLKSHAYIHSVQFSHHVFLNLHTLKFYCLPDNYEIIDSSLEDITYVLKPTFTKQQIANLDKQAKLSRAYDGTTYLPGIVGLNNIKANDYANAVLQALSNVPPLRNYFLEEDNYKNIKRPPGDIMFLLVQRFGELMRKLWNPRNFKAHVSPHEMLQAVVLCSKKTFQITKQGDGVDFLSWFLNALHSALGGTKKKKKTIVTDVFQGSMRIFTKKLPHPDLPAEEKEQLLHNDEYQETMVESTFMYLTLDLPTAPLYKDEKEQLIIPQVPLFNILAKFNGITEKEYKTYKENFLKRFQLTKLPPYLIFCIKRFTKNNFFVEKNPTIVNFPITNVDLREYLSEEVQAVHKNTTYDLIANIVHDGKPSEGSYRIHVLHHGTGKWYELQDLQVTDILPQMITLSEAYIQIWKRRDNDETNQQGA
Method in brief: as §1

USP4 = molecular target: T4, USP4 (UniProt Q13107)
T4 sequence (whole entry): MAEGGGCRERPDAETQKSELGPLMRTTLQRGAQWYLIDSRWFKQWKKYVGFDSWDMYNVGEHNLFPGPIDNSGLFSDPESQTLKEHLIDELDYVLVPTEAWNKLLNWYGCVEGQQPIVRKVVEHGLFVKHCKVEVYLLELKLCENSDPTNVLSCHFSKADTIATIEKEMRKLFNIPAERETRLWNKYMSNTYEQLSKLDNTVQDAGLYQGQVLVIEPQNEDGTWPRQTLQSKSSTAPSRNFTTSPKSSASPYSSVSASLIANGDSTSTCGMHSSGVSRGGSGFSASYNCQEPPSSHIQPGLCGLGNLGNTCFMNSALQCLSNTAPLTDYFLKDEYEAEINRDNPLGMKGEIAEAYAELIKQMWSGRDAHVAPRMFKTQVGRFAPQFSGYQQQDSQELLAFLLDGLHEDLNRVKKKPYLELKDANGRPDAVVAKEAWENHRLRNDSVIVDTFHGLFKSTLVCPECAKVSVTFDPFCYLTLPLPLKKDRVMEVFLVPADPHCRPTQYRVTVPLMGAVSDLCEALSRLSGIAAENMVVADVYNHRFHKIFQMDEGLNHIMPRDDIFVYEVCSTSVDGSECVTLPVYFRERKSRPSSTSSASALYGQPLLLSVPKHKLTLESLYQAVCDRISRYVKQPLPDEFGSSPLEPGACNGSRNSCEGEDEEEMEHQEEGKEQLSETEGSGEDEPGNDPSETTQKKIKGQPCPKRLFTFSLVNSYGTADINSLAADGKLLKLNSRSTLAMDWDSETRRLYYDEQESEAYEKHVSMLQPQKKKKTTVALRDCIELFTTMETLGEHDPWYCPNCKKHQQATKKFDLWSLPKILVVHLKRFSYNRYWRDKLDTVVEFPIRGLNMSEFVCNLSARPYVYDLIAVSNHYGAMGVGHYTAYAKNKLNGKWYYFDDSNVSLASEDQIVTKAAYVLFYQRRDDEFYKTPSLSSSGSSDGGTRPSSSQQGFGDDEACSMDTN
Method in brief: as §1

Measured: log2 ratio of Biotin-Ahx-Ub-VS probe labelling

USP34, sequence (Q70CQ2 whole entry, the tested form may be a part): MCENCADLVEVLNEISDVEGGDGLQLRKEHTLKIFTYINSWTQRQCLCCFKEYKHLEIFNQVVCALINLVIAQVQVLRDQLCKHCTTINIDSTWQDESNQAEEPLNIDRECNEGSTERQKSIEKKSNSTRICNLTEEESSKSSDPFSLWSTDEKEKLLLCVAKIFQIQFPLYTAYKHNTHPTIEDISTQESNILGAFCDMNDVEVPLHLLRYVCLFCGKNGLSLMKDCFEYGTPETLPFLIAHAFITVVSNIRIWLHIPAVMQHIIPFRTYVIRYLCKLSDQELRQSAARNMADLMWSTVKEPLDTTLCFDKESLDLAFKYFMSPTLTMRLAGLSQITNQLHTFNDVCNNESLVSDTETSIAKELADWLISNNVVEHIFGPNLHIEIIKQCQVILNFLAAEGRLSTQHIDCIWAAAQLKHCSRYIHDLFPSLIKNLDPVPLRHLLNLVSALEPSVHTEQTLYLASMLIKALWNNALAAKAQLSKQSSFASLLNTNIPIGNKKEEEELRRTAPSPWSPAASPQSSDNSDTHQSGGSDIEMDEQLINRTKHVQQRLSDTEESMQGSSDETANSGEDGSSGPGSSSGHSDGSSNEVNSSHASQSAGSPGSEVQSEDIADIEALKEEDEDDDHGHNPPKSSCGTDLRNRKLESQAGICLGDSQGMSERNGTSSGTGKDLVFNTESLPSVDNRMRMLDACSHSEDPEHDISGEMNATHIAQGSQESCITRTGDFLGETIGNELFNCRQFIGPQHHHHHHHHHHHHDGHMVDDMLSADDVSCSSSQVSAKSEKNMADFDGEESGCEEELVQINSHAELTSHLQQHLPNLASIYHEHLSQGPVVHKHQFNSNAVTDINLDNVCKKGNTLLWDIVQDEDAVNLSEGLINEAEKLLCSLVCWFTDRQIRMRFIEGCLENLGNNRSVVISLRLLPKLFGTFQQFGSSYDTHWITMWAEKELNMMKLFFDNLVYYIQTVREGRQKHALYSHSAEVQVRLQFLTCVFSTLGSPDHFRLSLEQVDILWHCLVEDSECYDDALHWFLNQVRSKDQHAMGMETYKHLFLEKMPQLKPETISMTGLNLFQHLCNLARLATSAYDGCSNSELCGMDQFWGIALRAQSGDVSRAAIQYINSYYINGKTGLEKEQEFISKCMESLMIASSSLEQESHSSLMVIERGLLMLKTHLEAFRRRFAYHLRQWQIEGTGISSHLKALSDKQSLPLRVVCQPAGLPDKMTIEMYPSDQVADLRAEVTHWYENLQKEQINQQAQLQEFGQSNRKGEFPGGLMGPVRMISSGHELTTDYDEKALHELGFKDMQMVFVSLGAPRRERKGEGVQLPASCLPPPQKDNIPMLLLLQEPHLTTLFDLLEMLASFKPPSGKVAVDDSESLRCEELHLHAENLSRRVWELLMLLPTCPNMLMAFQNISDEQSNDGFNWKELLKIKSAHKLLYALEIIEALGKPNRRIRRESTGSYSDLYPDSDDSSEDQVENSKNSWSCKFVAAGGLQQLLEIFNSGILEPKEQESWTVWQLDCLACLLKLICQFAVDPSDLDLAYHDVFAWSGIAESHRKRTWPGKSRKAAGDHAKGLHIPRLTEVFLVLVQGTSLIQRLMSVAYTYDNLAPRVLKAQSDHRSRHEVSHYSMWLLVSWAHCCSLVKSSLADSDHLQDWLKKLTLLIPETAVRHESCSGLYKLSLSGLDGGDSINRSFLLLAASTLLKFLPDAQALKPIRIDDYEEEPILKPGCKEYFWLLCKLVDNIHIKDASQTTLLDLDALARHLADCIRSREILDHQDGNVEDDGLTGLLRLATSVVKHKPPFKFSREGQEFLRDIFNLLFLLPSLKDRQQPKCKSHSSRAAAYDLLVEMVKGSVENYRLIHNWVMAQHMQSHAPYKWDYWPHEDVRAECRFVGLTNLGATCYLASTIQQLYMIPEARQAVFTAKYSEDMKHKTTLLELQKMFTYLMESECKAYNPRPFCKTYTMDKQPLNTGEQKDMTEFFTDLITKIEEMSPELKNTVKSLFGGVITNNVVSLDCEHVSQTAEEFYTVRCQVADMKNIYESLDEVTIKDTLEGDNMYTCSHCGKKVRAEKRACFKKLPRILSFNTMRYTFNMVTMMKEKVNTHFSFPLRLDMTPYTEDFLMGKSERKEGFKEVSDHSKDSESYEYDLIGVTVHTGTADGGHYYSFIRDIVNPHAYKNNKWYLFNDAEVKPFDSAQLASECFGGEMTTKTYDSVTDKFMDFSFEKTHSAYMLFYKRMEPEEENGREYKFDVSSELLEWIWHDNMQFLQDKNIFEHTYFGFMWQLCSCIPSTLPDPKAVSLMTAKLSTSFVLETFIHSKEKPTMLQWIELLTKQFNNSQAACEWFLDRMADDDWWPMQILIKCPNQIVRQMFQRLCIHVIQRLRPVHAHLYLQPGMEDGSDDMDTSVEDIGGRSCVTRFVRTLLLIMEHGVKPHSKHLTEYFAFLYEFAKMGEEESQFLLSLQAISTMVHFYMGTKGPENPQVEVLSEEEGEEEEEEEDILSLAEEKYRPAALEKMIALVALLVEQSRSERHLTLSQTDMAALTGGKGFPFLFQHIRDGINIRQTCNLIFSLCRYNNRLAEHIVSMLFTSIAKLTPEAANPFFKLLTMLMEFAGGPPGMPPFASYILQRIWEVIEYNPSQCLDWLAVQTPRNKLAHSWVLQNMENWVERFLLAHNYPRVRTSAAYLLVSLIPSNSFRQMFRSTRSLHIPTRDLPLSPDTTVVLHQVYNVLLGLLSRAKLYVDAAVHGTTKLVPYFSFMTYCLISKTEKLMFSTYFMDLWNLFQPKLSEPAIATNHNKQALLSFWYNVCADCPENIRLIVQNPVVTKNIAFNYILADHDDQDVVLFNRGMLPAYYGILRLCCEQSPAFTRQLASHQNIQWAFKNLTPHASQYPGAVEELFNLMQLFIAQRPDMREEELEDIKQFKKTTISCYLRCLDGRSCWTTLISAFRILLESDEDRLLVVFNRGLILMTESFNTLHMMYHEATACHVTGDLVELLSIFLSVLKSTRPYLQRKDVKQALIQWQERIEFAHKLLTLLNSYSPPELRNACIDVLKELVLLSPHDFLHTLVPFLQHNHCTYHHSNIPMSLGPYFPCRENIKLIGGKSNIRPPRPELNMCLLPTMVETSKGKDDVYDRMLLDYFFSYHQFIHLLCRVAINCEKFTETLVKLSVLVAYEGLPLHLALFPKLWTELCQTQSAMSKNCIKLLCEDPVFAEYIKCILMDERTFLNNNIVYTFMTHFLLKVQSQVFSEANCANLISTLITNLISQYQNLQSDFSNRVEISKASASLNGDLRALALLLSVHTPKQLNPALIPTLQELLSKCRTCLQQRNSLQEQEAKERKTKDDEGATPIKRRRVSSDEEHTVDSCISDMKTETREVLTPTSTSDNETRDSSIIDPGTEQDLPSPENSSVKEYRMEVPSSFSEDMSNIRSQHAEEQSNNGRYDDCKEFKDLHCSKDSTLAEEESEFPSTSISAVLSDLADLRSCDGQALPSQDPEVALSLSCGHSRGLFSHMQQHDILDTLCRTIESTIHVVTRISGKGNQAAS

Cc1nc(CN2CCCN(C(=O)CCl)CC2)no1.Cl
inactive: USP34 0.0178 | USP36 -0.0476 | USP38 0.0657 | USP39 -0.161 | USP4 0.31
